For assay [1] the following is noted: Ebola virus entry assay, green fluorescence channel.
For assay [2] the following is noted: Ebola virus entry assay, blue channel fluorescence.
The conditions of assay [3]: Ebola virus entry assay, green fluorescence channel. This is another data set of the same source.
For assay [4] the following is noted: Ebola virus entry assay, ratio channel readout.
The conditions of assay [5]: Ebola virus entry assay, ratio channel.
The conditions of assay [6]: Ebola virus entry assay, green channel fluorescence.
The conditions of assay [7]: Ebola virus entry assay, blue channel fluorescence. This is another data set of the same source.
For assay [8] the following is noted: Ebola virus entry assay, reporter ratio channel; AC50: Channel type: primary unless noted; outcome: Channel type: primary unless noted.
For assay [9] the following is noted: Ebola virus entry assay, blue channel (ratio component).
For assay [10] the following is noted: Ebola virus entry reporter assay, green channel fluorescence.
For assay [11] the following is noted: Ebola virus entry cell assay, ratio channel.
Assay [12] in a line: qHTS profiling of the MIPE4 collection as inhibitors of Plasmodium falciparum (3D7) proliferation (AID 743344).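 Also: scaled between DMSO vehicle wells and 0.29 µM artemisinin as full inhibition.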 As to conditions: P. falciparum 3D7 in erythrocytes, SYBR Green DNA fluorescence, 72 h; at 28.5 µM (top of the series) unless noted. The procedure, abridged:
(§1)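 Erythrocytes infected with P. falciparum (0.3% parasitemia, 2.5% hematocrit) incubated with compounds 72 h at 37 C, 5% CO2. Lysis with saponin/Triton buffer containing SYBR Green I, overnight at room temperature in the dark; DNA fluorescence (485/535 nm) normalised to 0.29 uM artemisinin and DMSO.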
On the technique in general: In qHTS, concentration-response curves come from the screen itself.

Assay [13] can be described thus: qHTS profiling of the MIPE4 collection as inhibitors of Plasmodium falciparum (DD2) proliferation (AID 743345). To be noted: P. falciparum Dd2 in erythrocytes, SYBR Green DNA, 72 h; at 28.5 µM (top of the series) unless noted. The procedure, abridged:
as §1

The nature of assay [14]: Immunotoxin (HA22) sensitization/mitigation study. Vehicle arm (PBS) (AID 1159510). Also: potency is read from the fitted curve at half-maximal effect. To be noted: cancer cells viability with PBS vehicle (HA22 study); series mostly up to 46.1 µM.
The nature of assay [15]: Immunotoxin (SS1P) sensitization/mitigation study. Vehicle arm (DMEM) (AID 1159513). To be noted: cell viability with vehicle (DMEM); series mostly up to 46.1 µM.
The conditions of assay [16]: Ebola virus entry assay, blue channel fluorescence. This is another data set of the same source.
Assay [17] in a line: qHTS profiling of the MIPE4 collection as inhibitors of Plasmodium falciparum (DD2) proliferation (Rep 2) (AID 743346). To be noted: P. falciparum Dd2 in erythrocytes, SYBR Green DNA, 72 h; at 28.5 µM (top of the series) unless noted. A digest of the protocol: as §1

For some of these results: Measured potencies and affinities stand elsewhere. Active and inactive are the calls of the source.
For efficacy in this document: 0% is about no effect.

For `O=C1OCCN1/N=C/c1ccc([N+](=O)[O-])o1`, the efficacy in assay [1] was 18% (inactive). The compound was classed as inactive in [2], in assay [3], in assay [4], in assay [5], in assay [6] and in [7]. The outcome in assay [8], in [9], in assay [10] and in assay [11] was inactive.
As a reminder, the AC50 is the midpoint of the concentration-response curve, whichever way the signal moves. In assay [12], `CN(C)[C@@H]1C(=O)C(C(N)=O)=C(O)[C@@]2(O)C(=O)C3=C(O)c4c(O)cccc4[C@@](C)(O)[C@H]3C[C@@H]12` displayed a parasite growth, % of DMSO control of 28.7%. The parasite growth remaining, % of DMSO control (lower = more inhibition) in assay [13] came out at 39.9%. Moreover, the efficacy in [1] is 106% (inactive). Further, the call in [2], in assay [3], in [4], in assay [5], in assay [7] and in [11] was inactive. In assay [8], the AC50 was 31.6 µM (active).
`CO/N=C1\CN(c2nc3c(cc2F)c(=O)c(C(=O)O)cn3C2CC2)CC1CN` (stereo not drawn): in [1], the efficacy was -13.2% (inactive). The compound was called inactive in [2], in [3], in assay [4], in assay [5], in assay [6] and in assay [7]. The result in [8], in assay [9] and in [11] was inactive.
`CC(c1cc2ccccc2s1)N(O)C(N)=O` (stereo not drawn): the efficacy in assay [1] was -17.4% (inactive). For the same compound, the compound was classed as inactive in assay [2], in assay [3], in [4], in assay [5], in assay [6] and in [7]. In addition, the outcome in assay [8], in [9], in assay [10] and in [11] was inactive. The Potency entry in [14] and in assay [15] was “inactive” in each case.
Take `CN(C)C(=N)N=C(N)N`: the efficacy in assay [1] was -14% (inactive). The call in assay [2], in assay [3], in [4], in assay [5], in [6] and in assay [7] was inactive. In addition, the result in assay [8], in assay [9] and in assay [11] was inactive. Also, the Potency entry in assay [14] and in [15] was “inactive” in each case.
With `C=C1CC[C@@]2(O)[C@H]3Cc4ccc(O)c5c4[C@@]2(CCN3CC2CC2)[C@H]1O5`, the efficacy in assay [1] is 46.6% (inactive). Moreover, the outcome in assay [2], in assay [3], in assay [4], in assay [5], in [6] and in assay [7] was inactive. Further, the result in assay [8], in assay [9], in [10] and in [11] was inactive.
With `N[C@@H]1C[C@H]1c1ccccc1`, the efficacy in assay [1] was -26.4% (inactive). Besides, the outcome in [2], in [3], in assay [4], in assay [5], in assay [6] and in [7] was inactive. Besides, the result in [8], in [9], in assay [10] and in [11] was inactive.
Take `CCC(C(N)=O)N1CCCC1=O` (stereo not drawn): the efficacy in assay [1] was -12.2% (inactive). The result in assay [2], in [3], in [4], in [5], in assay [6] and in assay [7] was inactive. Also, the result in [8], in [9] and in assay [11] was inactive.
For `Nc1ccn([C@@H]2O[C@H](CO)[C@@H](O)C2(F)F)c(=O)n1`, the efficacy in assay [1] was -29.1% (inactive). Further, the result in assay [2], in [3], in assay [4], in [5], in assay [6] and in assay [7] was inactive. Moreover, the result in assay [8], in [9] and in assay [11] was inactive. In addition, in assay [14], the Potency is 0.0121 µM (active).
On to `Cc1cccc(C)c1OCC(C)N` (stereo not drawn), for which the efficacy in [1] was -20.8% (inactive). In addition, the result in assay [2], in assay [3], in assay [4], in assay [5], in assay [6] and in assay [8] was inactive. In addition, the result in [9] and in assay [11] was inactive.
Turning to `O=C(O)c1cn(C2CC2)c2cc(N3CCNCC3)c(F)cc2c1=O`, the efficacy in assay [1] is -9.16% (inactive). Moreover, the call in [2], in assay [3], in assay [4], in assay [6], in [7] and in assay [8] was inactive. For the same compound, the outcome in [9], in assay [10] and in assay [11] was inactive.
As for `Cc1nc(-c2ccc(OCC(C)C)c(C#N)c2)sc1C(=O)O`, the efficacy in assay [1] is 65.9% (inactive). For the same compound, the compound was classed as inactive in [2], in [3], in assay [4], in assay [16], in [7] and in [8]. The outcome in assay [9], in assay [10] and in [11] was inactive.
As to `O=C(O)c1ccc(-n2nc(-c3ccccc3O)nc2-c2ccccc2O)cc1`, the efficacy in assay [1] was 48% (inactive). In addition, the compound was classed as inactive in assay [2], in [3], in [4], in assay [16], in assay [7] and in [8]. Besides, the result in assay [10] and in assay [11] was inactive.
In assay [12], `Cc1ccnc2c1NC(=O)c1cccnc1N2C1CC1` had a parasite growth, % of DMSO control of 358%. In addition, the parasite growth remaining, % of DMSO control (lower = more inhibition) in assay [13] stood at 112%. For the same compound, the efficacy in assay [1] is 25.7% (inactive). For the same compound, the compound was classed as inactive in [2], in assay [3], in [4], in assay [16], in [6] and in assay [7]. The outcome in assay [8], in assay [9] and in assay [11] was inactive.
In the case of `CCCCc1ncc(/C=C(\Cc2cccs2)C(=O)O)n1Cc1ccc(C(=O)O)cc1`, the efficacy in assay [1] is -11.8% (inactive). The result in assay [2], in assay [3], in assay [4], in [5], in assay [6] and in assay [7] was inactive. In addition, the outcome in assay [8], in assay [9], in assay [10] and in assay [11] was inactive.
On to `CC(C)c1c(C(=O)Nc2ccccc2)c(-c2ccccc2)c(-c2ccc(F)cc2)n1CC[C@@H](O)C[C@@H](O)CC(=O)O`, for which the efficacy in assay [1] was 32.2% (inactive). For the same compound, the call in assay [2], in assay [3], in assay [4], in assay [5], in assay [6] and in [8] was inactive. For the same compound, the result in assay [9], in [10] and in [11] was inactive.
`CN1C(CCl)Nc2cc(Cl)c(S(N)(=O)=O)cc2S1(=O)=O` (stereo not drawn): the efficacy in [1] was -11.6% (inactive). Besides, the compound was called inactive in [2], in assay [3], in assay [4], in assay [5], in assay [6] and in assay [7]. Also, the result in assay [8], in [9] and in assay [11] was inactive.
In turn, `CN1CCN(C(=O)O[C@H]2c3nccnc3C(=O)N2c2ccc(Cl)cn2)CC1` yielded a parasite growth, % of DMSO control in [12] of 95.4%. The parasite growth remaining, % of DMSO control (lower = more inhibition) in assay [13] is 98.2%. The compound also had a parasite growth, % of control (lower = inhibition) in assay [17] of 86.8%. Besides, in assay [1], the efficacy was 27.7% (inactive). Further, the result in assay [2], in assay [3], in assay [4], in assay [16], in assay [6] and in assay [7] was inactive. Moreover, the result in assay [8], in [9] and in assay [11] was inactive.
